In the library only some 5.2% were active in any assay of this set; here they are far more common.
SMARCA2 act: SMARCA2 function activation, primary screen; MG213 cells, MMTV-luciferase reporter, dexamethasone, overnight; 370,000 compounds, 1% hits; activation, % at 9.1 µM; AID 652017; in the data active means activation above about 7.8%
esBAF inh: blocks esBAF chromatin remodeling in mouse ES cells | Bmi1-luciferase knock-in reporter, 24 h; 100% = twice the neutral-well signal | reporter increase, % at 12.5 µM | 350,000 compounds, 2% hits | AID 602393; in the data active means activation above about 40%;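 further: a rise in the Bmi1 reporter signal indicates esBAF inhibition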
SKN-1 block: inhibitors of C. elegans SKN-1. C. elegans VP596 Pgst-4::GFP/RFP ratio, acrylamide-induced, 24 h. inhibition, % at 21.8 µM. 360,000 compounds, 0.49% hits. AID 624304;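 active means interference check ratio from 0.5 to 1.5 plus GFP to RFP signal ratio inhibition reaching or exceeding a fixed threshold, cut at about 30% in these data, passing the limit was not always enough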
NadD inh: NadD (S. aureus) enzyme inhibition; purified NadD enzyme, colorimetric absorbance read-out; AID 602399; inhibition, % at 20 µM; 360,000 compounds, 0.78% hits; in the data active means inhibition above about 26%
NR3A LBD binder: modulates the human NR3A ligand-binding domain; NR3A LBD differential scanning fluorimetry, Tm shift; 0% = protein alone, 100% = glycine-bound protein; Tm shift relative to glycine control, % at 25 µM; 340,000 compounds, 2.5% hits; AID 1259313;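 active means melting temperature shift of at least 10% of the positive control shift, at one fixed dose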
Vif imaging: HIV Vif inhibition; HEK293T cells, Vif self-association by quenched fluorescence, imaging, 24 h; inhibition, % at 7.49 µM; 340,000 compounds, 0.35% hits; in the data active means inhibition above about 50%, passing the limit was not always enough
Large screens that a line does not name were inactive.

C[C@@H]1CCCCO[C@H](CN(C)Cc2ccccc2)[C@H](C)CN([C@H](C)CO)C(=O)c2cc(NC(=O)c3ccccc3)ccc2O1	none (no result: SMARCA2 act, SKN-1 block, NadD inh, NR3A LBD binder, Vif imaging)
O=C(O)c1cc2c(cc1NC(=O)c1ccccc1C(F)(F)F)OCCCO2	none
Cc1ccc2c(C)c(C(=O)N3CCN(Cc4ccc5c(c4)OCO5)CC3)oc2c1C	esBAF inh 79
CCCNC(=O)[C@@H]1[C@@H](CO)[C@@H]2Cn3c(ccc(-c4ccccc4OC)c3=O)[C@H]1N2C(=O)NCCC	none (no result: SMARCA2 act, SKN-1 block, NadD inh, NR3A LBD binder, Vif imaging)
Cc1ccccc1NC(=O)c1ccc(CSc2ncccn2)cc1	esBAF inh 46
COC(=O)c1ccc(COC(=O)c2ccc(SC)cc2OC)cc1	esBAF inh 63
COCCn1cc(C(=O)NCc2cccs2)c2c3ccccc3n(C)c2c1=O	SKN-1 block 41
c1ccc2c(NCCc3c[nH]c4ccccc34)c3ccccc3nc2c1	none
COc1cccc(NC(=O)Cn2nnc(C(=O)Nc3cc(Cl)ccc3OC)c2N)c1	NR3A LBD binder 24.6
CC(C)Oc1ccc(CN2CCC2(C)C(=O)Nc2ccc(Cl)c(Cl)c2)cc1 (stereo unspecified)	Vif imaging 58 (no result: NR3A LBD binder)
Cn1cc(/C=N/NC(=O)c2cc3cc(Br)ccc3o2)c2ccccc21	NR3A LBD binder 22 (no result: esBAF inh)
C[C@H](CO)N1C[C@H](C)[C@H](CN(C)CC2CCOCC2)Oc2cc(C#CC3CC3)ccc2S1(=O)=O	none (no result: SMARCA2 act, SKN-1 block, NadD inh, NR3A LBD binder, Vif imaging)
Cc1ccc(CNS(=O)(=O)c2c(C)[nH]c(C)c2C(=O)N2CCCCC2)cc1	none
COc1ccc(NC(=O)c2ccc(-c3ccc([N+](=O)[O-])cc3)o2)cc1OC	NR3A LBD binder 14 (no result: esBAF inh)
Cc1occc1C(=O)Nc1ccc2c(c1)OCCO2	none
Nc1nnnn1/N=C/c1cc(Cl)ccc1O	none
COc1ccc(-c2coc3cc(O)cc(O)c3c2=O)cc1OC	esBAF inh 54
CCOc1cc(S(=O)(=O)NCCN2CCOCC2)c(C)cc1C	NR3A LBD binder 11
C[C@H](CO)N1C[C@H](C)[C@H](CN(C)S(=O)(=O)c2cccs2)Oc2ccc(NC(=O)Nc3ccc(C(F)(F)F)cc3)cc2C1=O	none (no result: SMARCA2 act, SKN-1 block, NadD inh, NR3A LBD binder, Vif imaging)
Cc1ccc(C(=O)NC(=S)Nc2cccc(NC(=O)c3ccccc3)c2)cc1[N+](=O)[O-]	NR3A LBD binder 19 (no result: esBAF inh)
CCc1ccc(NC(=O)CCc2c(C)nn(-c3ccc(N4CCCCC4)nn3)c2C)cc1	esBAF inh 61.7
C[C@@H]1CCCCO[C@@H](CN(C)C(=O)Cc2ccccc2)[C@H](C)CN([C@@H](C)CO)C(=O)c2cc(NS(=O)(=O)c3ccc(Cl)cc3)ccc2O1	none (no result: SMARCA2 act, SKN-1 block, NadD inh, NR3A LBD binder, Vif imaging)
COCCN1Cc2cccc(C(=O)Nc3cccc(OC)c3)c2C1=O	NR3A LBD binder 19
CCN1[C@@H]2c3ccc(-c4ccccc4)c(=O)n3C[C@@H]2[C@@H](CO)[C@@H]1C(=O)NCc1ccccc1	none (no result: SMARCA2 act, SKN-1 block, NadD inh, NR3A LBD binder, Vif imaging)
CCOC(=O)SC1=N/C(=C\c2ccc(N(C)C)cc2)C(=O)S1	SKN-1 block 41 (no result: Vif imaging)
Cc1ccc(C)c(N2CCN(C(c3ccc(N(C)C)cc3)c3nnnn3C(C)(C)C)CC2)c1 (stereo unspecified)	SKN-1 block 46
Brc1ccc(-c2nc(-c3ccccn3)no2)o1	SKN-1 block 44
O=C(NCCc1cccc(Cl)c1)c1cccs1	esBAF inh 63.5
O=C(Nc1ccc(OCc2ccccc2)cc1)c1cccc([N+](=O)[O-])c1	NR3A LBD binder 27 (no result: esBAF inh)
O=C(CSc1n[nH]c(-c2ccncc2)n1)Nc1ccccc1	NR3A LBD binder 27
COc1ccccc1NC(=O)COc1ccc(CO)cc1Cl	esBAF inh 51.3, NR3A LBD binder 11.0
O=C(Nc1ccc2nc3n(c(=O)c2c1)CCCC3)c1cccc(F)c1	esBAF inh 45
CC1=NN(c2nc(-c3ccc(Cl)cc3)cs2)C(=O)C1	NR3A LBD binder 19
CCCC[C@@H]1Cc2[nH][nH]c(=O)c2[C@@H](c2ccc(Cl)cc2)O1	none (no result: esBAF inh, NR3A LBD binder, Vif imaging)
Oc1ccc(Cl)cc1-c1cc(-c2ccccc2Cl)[nH]n1	esBAF inh inconclusive
CCOC(=O)CSc1nc2c(sc(=S)n2-c2ccccc2OC)c(=O)n1Cc1ccco1	NR3A LBD binder 19
CCn1c(SCC(=O)Nc2oc(-c3ccccc3)c(-c3ccccc3)c2C#N)nnc1-c1cc(OC)cc(OC)c1	NadD inh 51 (no result: SMARCA2 act, Vif imaging)
Cc1ccc(S(=O)(=O)N(C)C[C@H]2Oc3c(NS(=O)(=O)c4cn(C)cn4)cccc3C(=O)N([C@H](C)CO)C[C@@H]2C)cc1	none (no result: SMARCA2 act, SKN-1 block, NadD inh, NR3A LBD binder, Vif imaging)
Cc1ccc(S(=O)(=O)N[C@H]2C=C[C@@H](CC(=O)NCc3ccncn3)O[C@@H]2CO)cc1	none (no result: SMARCA2 act, SKN-1 block, NadD inh, NR3A LBD binder, Vif imaging)
C[C@H](NC(=O)C[C@H]1C[C@@H]2c3cc(NC(=O)NC4CCCCC4)ccc3O[C@@H]2[C@H](CO)O1)c1ccccc1	none (no result: SMARCA2 act, SKN-1 block, NadD inh, NR3A LBD binder, Vif imaging)
COC(=O)C[C@@H]1C=C[C@@H](NC(=O)c2ccccc2)[C@H](CO)O1	none (no result: SMARCA2 act, SKN-1 block, NadD inh, NR3A LBD binder, Vif imaging)
CCCC#Cc1ccc2c(c1)O[C@@H](CN(C)S(=O)(=O)c1cccc(OC)c1)[C@@H](C)CN([C@H](C)CO)S2(=O)=O	none (no result: SMARCA2 act, SKN-1 block, NadD inh, NR3A LBD binder, Vif imaging)
O=C(CSc1n[nH]c(-c2ccncc2)n1)Nc1ccc(F)cc1	none
O=C(Cc1ccccc1)Nc1ccc(NC(=O)Cc2ccccc2)c(Cl)c1	none
CCOc1ccc(C(=O)Nc2ccc(NC(=O)c3ccccc3)cc2)cc1Br	NR3A LBD binder 29
CCOC(=O)c1ccc(NC(=O)/C=C/c2cccs2)cc1	NR3A LBD binder 23 (no result: esBAF inh)
CO[C@@H]1CN(C)C(=O)c2cc(NC(=O)c3nc4ccccc4s3)ccc2OC[C@@H](C)N(Cc2ccccc2)C[C@H]1C	none (no result: SMARCA2 act, SKN-1 block, NadD inh, NR3A LBD binder, Vif imaging)
COc1ccc(N/C=C(\C=C\C#N)S(=O)(=O)c2ccccc2)cc1	Vif imaging 86.7
C[C@@H]1CN([C@@H](C)CO)S(=O)(=O)c2ccc(C3=CCCCC3)cc2O[C@@H]1CN(C)Cc1ccccn1	none (no result: SMARCA2 act, SKN-1 block, NadD inh, NR3A LBD binder, Vif imaging)
N#C[C@H]1[C@@H](c2ccc(C#Cc3ccccc3F)cc2)[C@@H](CO)N1C(=O)C1CCOCC1	none (no result: SMARCA2 act, SKN-1 block, NadD inh, NR3A LBD binder, Vif imaging)
CN(C)CC(=O)N[C@H]1CC[C@@H](CC(=O)NCc2ccccc2F)O[C@@H]1CO	none (no result: SMARCA2 act, SKN-1 block, NadD inh, NR3A LBD binder, Vif imaging)
CCOC(=O)c1ccc(NC(=S)N2CCSC2c2ccc(OC)cc2)cc1 (stereo unspecified)	none (no result: esBAF inh)
COc1cc(/C=N/NC(=O)c2ccncc2)ccc1O	none
O=C(N/N=C\c1c(O)ccc2ccccc12)c1ccc(S(=O)(=O)N2CCCCC2)cc1	NadD inh 46 (no result: esBAF inh)
O=C(Nc1ccc2c3c(cccc13)CC2)c1ccccc1	esBAF inh 48 (no result: NR3A LBD binder)
O=S(=O)(c1ccccc1)N(c1ccccc1)S(=O)(=O)c1ccccc1	NR3A LBD binder 11 (no result: esBAF inh)
C[C@H]1CN([C@@H](C)CO)S(=O)(=O)c2ccc(C3=CCCC3)cc2O[C@H]1CN(C)Cc1ccccc1	none (no result: SMARCA2 act, SKN-1 block, NadD inh, NR3A LBD binder, Vif imaging)
CC(C)NC(=O)N[C@@H]1CC[C@H](CCNC(=O)C2CC2)O[C@H]1CO	none (no result: SMARCA2 act, SKN-1 block, NadD inh, NR3A LBD binder, Vif imaging)

Screening results from PubChem BioAssay.
